A selection: hits, their analogues and other compounds. The true share with any hit is near 2.9%.
Nrf2 activator = activators of Nrf2 (ARE) signaling; AREc32 ARE-luciferase reporter (MCF7-derived line), luminescence, 24 h; Potency, µM (doses to about 46.1 µM), actives largely listed as activators; actives 0.31% (n = 410,000); AID 624171; also: nearly all actives have a fitted effect of over 65% in size
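Reporter line AREc32 (ARE-Fluc), seeded overnight in OPTI-MEM with 5% FBS; compound pin-transferred, 24 hr at 37 deg C, 5% CO2; luminescent read-out.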
Nrf2 block = Nrf2 pathway inhibition; Potency, µM (series often up to 46 µM), most hits filed as inhibitors; A549 ARE-Fluc reporter, luciferase luminescence, 18-24 h; actives 2.1% (n = 360,000); also: nearly all actives have a fitted effect of over 60% in size
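Nrf2 activity is the BugLite luminescence, read 15 min after reagent at room temperature, following CellTiter-Fluor cytotoxicity readout (30 min, 37C). Compound titrations were applied for 18-24 h to 5000 A549 ARE_Fluc cells/well in 5% FBS OPTI-MEM.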
A549 viability = A549 cytotoxicity, counter-screen for Nrf2 inhibitors; actives 0.16% (n = 390,000); A549 ARE-Fluc cells, CellTiter-Fluor viability, 18-24 h; Potency, µM (highest dose often 46 µM), hits mostly inhibitors
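A549 ARE-Fluc cells in 5% FBS OPTI-MEM, 5000 cells/well, rested 2 h then exposed to compounds in concentration-response for 18-24 h at 37 °C. Viability by CellTiter-Fluor fluorescence (Ex 405/Em 525) after 30 min; luciferase luminescence (BugLite, 15 min, RT) read afterwards.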
S2 tox = reduces viability in counter-screen for ATXN expression inhibitors; S2 cells (HEK-293 line with an ATXN2-luciferase reporter) viability, CellTiter-Fluor protease fluorescence, 24 h; Potency, µM (top dose mostly 56.7 µM), actives largely listed as cytotoxic; actives 0.49% (n = 400,000); AID 651635; also: nearly all actives have a fitted effect of over 40% in size
ATXN2 expr inh = reduces ATXN2 reporter expression in HEK-293 cells. HEK-293 ATXN2-luciferase reporter, luminescence, 24 h. Potency, µM (doses to about 57 µM), hits mostly inhibitors. actives 0.72% (n = 360,000). AID 1745845; also: nearly all actives have a fitted effect of over 55% in size
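qHTS (up to 57 uM final) was run with 24 h compound exposure of reporter cells at 37 °C. Each well was multiplexed: SteadyGlo luminescence measured ATXN2-luciferase expression after a fluorogenic Gly-Phe-AFC viability readout (25 uM final).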
Each line names hits and unclear results; the compound was inactive in the other large screens. Calls follow the shape of the dose curve; as a rule, active = well fitted curve in the direction sought with a large enough effect; inconclusive = small, poorly fitted or top-dose-only effect, or another doubt; inactive = no such curve, though single readings can be large; an effect the other way counts as inactive or inconclusive.

COc1ccc(-c2cc(-c3c(O)c(OC)c4occc4c3OC)[nH]n2)cc1	Nrf2 block inconclusive, A549 viability inconclusive
CNC(=O)c1[nH]cnc1C(=O)N[C@@H](Cc1ccccc1)C(=O)OC(C)(C)C	none
Cc1ccc(-c2ccc(/C=N\NC(=O)c3cc4c(ccc5ccccc54)o3)o2)cc1[N+](=O)[O-]	Nrf2 block 23µM, A549 viability inconclusive, ATXN2 expr inh inconclusive (no result: S2 tox)
CCOC(=O)c1cccc(NC(=O)c2cc3cc4ccc(C)cc4nc3s2)c1	Nrf2 block inconclusive
Cc1ccc(S(=O)(=O)N2[C@@H](c3ccc(C(C)(C)C)cc3)C(C(=O)O)=CC[C@H]2c2ccc(C(C)C)cc2)cc1	Nrf2 block 2.91µM, A549 viability inconclusive, S2 tox inconclusive, ATXN2 expr inh inconclusive
CC(=O)OCON[N+]([O-])=NC1CCCCC1	none (no result: Nrf2 activator, S2 tox, ATXN2 expr inh)
Cc1ccc(NC(=O)c2cc3c(s2)CCCC3)cc1S(=O)(=O)Nc1ccccc1Cl	Nrf2 block 7.31µM
Cc1ccc(C)c(N2CCN(C(=O)C3CCN(C(=O)c4cc5sccc5n4C)CC3)CC2)c1	Nrf2 block 20.6µM, A549 viability inconclusive (no result: S2 tox, ATXN2 expr inh)
COc1cccc(C2c3c(oc4ccc(C)cc4c3=O)C(=O)N2CCCN2CCOCC2)c1OC (stereo unspecified)	none (no result: Nrf2 block, S2 tox, ATXN2 expr inh)
CN(C)CCCN(C(=O)c1ccc(Br)s1)c1nc2ccc(F)cc2s1	Nrf2 block inconclusive
Cc1ccc2nc(-c3ccc(NC(=O)COC(=O)c4ccc(Br)o4)cc3)sc2c1	Nrf2 block inconclusive, S2 tox inconclusive
COc1ccc(CN2CCOc3ccc(CN4CCC(O)(c5cccnc5)CC4)cc3C2)cc1OC	none (no result: Nrf2 activator, Nrf2 block, A549 viability, ATXN2 expr inh)
Cc1cccc(Cn2c(=O)n(CCCC(=O)NCc3ccccc3Cl)c(=O)c3ccccc32)c1	Nrf2 block 10µM, S2 tox inconclusive
Cc1cccn2cc(-c3ccc(NC(=O)Cc4ccccc4)cc3)nc12	S2 tox inconclusive
Cc1ccc(S(=O)(=O)NCc2ccc(N3CCN(C(=O)OC(C)(C)C)CC3)cc2)cc1	Nrf2 block 26µM
Cc1ccc(S(=O)(=O)N(CCc2ccccc2)CC(=O)Nc2ccc(Br)cc2)cc1	Nrf2 block inconclusive
Cc1ccc(F)cc1CNC(=O)c1sc2ncnc(NCC3CCCO3)c2c1C (stereo unspecified)	none (no result: Nrf2 activator, Nrf2 block, A549 viability, ATXN2 expr inh)
CCOc1ccc(-c2cn3c(n2)sc2cc(C(=O)NCCCN(CC)CC)ccc23)cc1	S2 tox 12.6µM, ATXN2 expr inh 8.91µM
CCC(Oc1ccccc1)C(=O)Nc1cc(-c2ccccc2F)nn1-c1ccccc1 (stereo unspecified)	none (no result: Nrf2 block)
O=C(COC(=O)c1cc([N+](=O)[O-])ccc1N1CCOCC1)Nc1ccc(Cl)cn1	Nrf2 block inconclusive, A549 viability inconclusive, S2 tox inconclusive, ATXN2 expr inh 7.08µM
CCN1C(=O)c2ccccc2C1Nc1ccc(OCCN2CCCCC2)cc1 (stereo unspecified)	none (no result: Nrf2 activator, Nrf2 block, A549 viability)
O=C1CC(CC(=O)N2CC3CCCC2C3)(c2cccc(F)c2)C(=O)N1Cc1cccnc1 (stereo unspecified)	none (no result: Nrf2 activator, Nrf2 block, A549 viability, ATXN2 expr inh)
CCSc1nn(CC(=O)Nc2ccc(C(=O)OC)cc2)c(N)c1S(=O)(=O)c1ccc(C)cc1	Nrf2 block 23µM, S2 tox inconclusive
Cc1ccc(C(C)(C)C)cc1S(=O)(=O)N1CC(=O)Nc2ccccc21	Nrf2 block 26µM, A549 viability inconclusive (no result: S2 tox)
CCCCN(CC)CCNC(=O)c1ccc2c(Cl)c3c(nc2c1)CCC3	none
Cn1sc2ccccc2c1=O	ATXN2 expr inh 28.2µM (no result: Nrf2 block, A549 viability, S2 tox)
O=C1C=CC2(C=C1)O[C@H](Cc1ccccc1)[C@@H](Cc1ccccc1)O2	Nrf2 block inconclusive, A549 viability inconclusive, S2 tox 3µM, ATXN2 expr inh inconclusive
Cc1ccc(Cl)cc1N1CCN(C(=O)CCC(=O)O)CC1	none
COc1ccc(-c2cc(-c3c(O)c(OC)c4occc4c3OC)[nH]n2)cc1OC	Nrf2 block 13µM, A549 viability inconclusive
Cc1cc(S(=O)(=O)Nc2cc3c(cc2NCc2ccccc2)n(C)c(=O)n3C)ccc1F	Nrf2 activator 13µM, Nrf2 block inconclusive
COc1cccc(-c2cc(C(=O)N/N=C/c3ccco3)c3ccccc3n2)c1	none
C=CCN=c1scc(-c2ccc3c(c2)NC(=O)CO3)n1/N=C(\C)c1ccccn1	Nrf2 block 16µM, A549 viability inconclusive, ATXN2 expr inh inconclusive
C[n+]1cc2c3c(ccc2c2ccc4cc5c(cc4c21)OCO5)OCO3	Nrf2 block inconclusive, A549 viability inconclusive, S2 tox 2.82µM, ATXN2 expr inh 1.58µM (no result: Nrf2 activator)
COc1ccc(-n2c(=S)[nH]c3cc(C(=O)Nc4cc(C(N)=O)ccc4OC)ccc3c2=O)c(OC)c1	none
Cc1cc(Nc2cc(NC(=O)c3c(Cl)cccc3Cl)ccn2)nc(N)n1	ATXN2 expr inh 7.69µM (no result: Nrf2 activator, Nrf2 block, A549 viability, S2 tox)
Cc1ccc(S(=O)(=O)Nc2ccc(C(=O)N3CCCC3)cc2)cc1	none
COc1ccc2c(c1)c1c(c(=O)n(Cc3ccccc3)c(=O)n1CC(=O)Nc1ccccc1F)n2C	Nrf2 block inconclusive
Cc1cnc(-n2ncc(C(=O)NCC3CCCN(C)C3)c2C)nc1-c1cccs1 (stereo unspecified)	none (no result: Nrf2 activator, Nrf2 block, A549 viability, ATXN2 expr inh)
CCOC(=O)/C(=C\c1ccc(Cl)cc1)c1nc2sc(C)c(C)c2c(=O)[nH]1	Nrf2 activator inconclusive, Nrf2 block 18µM, A549 viability inconclusive, ATXN2 expr inh inconclusive (no result: S2 tox)
CCOc1ccc(S(=O)(=O)N2CCN(C(=O)COc3ccc(Br)cc3)CC2)cc1	Nrf2 block 16.4µM, A549 viability inconclusive (no result: ATXN2 expr inh)
O=C(Nc1ccc2snnc2c1)Nc1cccc2ccccc12	Nrf2 block 16µM, S2 tox inconclusive, ATXN2 expr inh inconclusive
COc1cc(OC)c(Nc2c3c(nc4nc(-c5cccs5)nn24)CCCC3)cc1Cl	A549 viability inconclusive, S2 tox 28µM (no result: Nrf2 block)
CC(C)(C)C(=O)Nc1ccc(-c2nc3ccccc3s2)cc1	Nrf2 block 2.59µM
O=C(COC(=O)c1nc(Cl)c(Cl)c(Cl)c1Cl)c1ccc[nH]1	Nrf2 activator 22.4µM
COc1ccc(C2CC(c3cccs3)=NN2C(=O)CSC2=NCCS2)cc1 (stereo unspecified)	Nrf2 block 18µM, S2 tox inconclusive
Cc1cccc(-c2nc(CC(=O)Nc3cccc(S(=O)(=O)NC4=NCCC4)c3)cs2)c1	none
Cc1ccc(-c2ccc(/C=C3\C(=O)ON=C3c3ccccc3)o2)c([N+](=O)[O-])c1	Nrf2 block inconclusive, A549 viability inconclusive, S2 tox 35µM, ATXN2 expr inh inconclusive
O=C1CCc2cc(S(=O)(=O)Nc3ccc(Cl)c(Cl)c3)ccc2N1	A549 viability inconclusive (no result: Nrf2 activator, S2 tox, ATXN2 expr inh)
CC1CC2C3CCC4=CC(=O)CCC4(C)C3CCC2(C)C1(O)C(=O)CO (stereo unspecified)	Nrf2 block 0.65µM
CCOc1ccc(CN(C)C(=O)[C@H](Cc2ccccc2)NC(=O)OCc2ccccc2)cc1OC	Nrf2 block 20.6µM, A549 viability inconclusive
